Results filed as inconclusive are left out. Activity calls are given as the source filed them. Calls come from the whole dose curve; as a rule, active = well fitted curve in the direction sought with a large enough effect; inconclusive = small, poorly fitted or top-dose-only effect, or another doubt; inactive = no such curve, though single readings can be large; an effect the other way counts as inactive or inconclusive.
Key:
[1] = Cellular Toxicity (caspase-3) Renal Proximal Tubule (AID 667);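 note: cells exposed to compound for 16 hours at 37 °C before detection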
Method in brief: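 Caspase 3/7 activation measured by luminescent aminoluciferin release in primary rat proximal tubule cells after 16 hr compound exposure at 37 °C. AC50 from Hill-fitted concentration-response, scaled between DMSO and 10 uM staurosporine.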

[2] = target: Cytochrome P450 3A4 (Homo sapiens) (UniProt P08684); assay: qHTS Assay for Inhibitors and Substrates of Cytochrome P450 3A4 (AID 884); note: series mostly up to about 57 µM; nearly all actives have a fitted effect of over 50% in size
Cytochrome P450 3A4 (Homo sapiens), sequence (P08684 whole entry, looked up): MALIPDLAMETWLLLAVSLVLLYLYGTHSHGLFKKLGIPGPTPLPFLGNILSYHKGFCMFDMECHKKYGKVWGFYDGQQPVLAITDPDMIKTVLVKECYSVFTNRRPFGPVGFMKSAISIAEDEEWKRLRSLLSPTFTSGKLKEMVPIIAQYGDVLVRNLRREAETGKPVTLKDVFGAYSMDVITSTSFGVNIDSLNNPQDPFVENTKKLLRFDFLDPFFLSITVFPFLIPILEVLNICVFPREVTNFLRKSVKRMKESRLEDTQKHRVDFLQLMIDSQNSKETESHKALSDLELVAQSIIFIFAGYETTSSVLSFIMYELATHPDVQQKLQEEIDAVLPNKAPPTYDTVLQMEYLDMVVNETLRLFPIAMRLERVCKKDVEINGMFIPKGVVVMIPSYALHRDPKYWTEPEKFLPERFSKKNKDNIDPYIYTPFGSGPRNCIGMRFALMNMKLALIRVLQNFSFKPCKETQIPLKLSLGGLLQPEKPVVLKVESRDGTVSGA
Method in brief: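 Luminescent readout of luciferin produced by CYP3A4 (20 nM) dealkylation of Luciferin-PPXE, 25 uM (its KM). NADPH-driven reaction ran 60 min at RT after 10 min compound preincubation; data scaled to 57 uM ketoconazole as 100% inhibition.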

[3] = Cell Viability - LYMP2-001 (AID 921); note: series mostly up to about 92 µM; nearly all actives have a fitted effect of over 70% in size
Method in brief: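 Cellular ATP loss read by luciferase luminescence after 24 h compound exposure at 37 C in complete medium. LYMP2-001 lymphoblastoid cells, 2500/well; qHTS concentration-response data fitted with Hill equation for AC50.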

[4] = MultiTox-Fluor Cytotoxicity Assay - LYMP1-001 - Dead Cells (AID 946)
Method in brief: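 Seed 2500 LYMP1-001 cells/well, incubate 5 hr at 37 C; add compound, 16 hr at 37 C; add MultiTox-Fluor reagent, 60 min RT; read dead-cell fluorescence Ex/Em=485/520. Normalize to DMSO and 15 uM tetraoctylammonium bromide.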

[5] = MultiTox-Fluor Cytotoxicity Assay - LYMP1-001 - Live Cells (AID 947)
[6] = Cell Viability - LYMP1-002 - Assay at 16 hr (AID 948)
Method in brief: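 ATP luminescence (CellTiter-Glo) was measured after 16 hr compound exposure at 37 C of 2500 lymphoblastoid LYMP1-002 cells per well. Concentration-response curves were fitted with the Hill equation to give AC50.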

[7] = MultiTox-Fluor Cytotoxicity Assay - LYMP1-002 - Live Cells (AID 955);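 note: cells exposed to compound for 16 hours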
Method in brief: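 After 16 h compound exposure at 37 C, live LYMP1-002 lymphoblastoid cells (2500/well) were quantified by cleavage of cell-permeant GF-AFC substrate, read at 405/510 nm after 60 min. Concentration-response fitted with Hill equation for AC50.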

[8] = MultiTox-Fluor Cytotoxicity Assay - LYMP1-002 - Dead Cells (AID 960); note: nearly all actives have a fitted effect of over 60% in size
Method in brief: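 Dead-cell fluorescence (Ex/Em 485/520) after 16 h compound exposure at 37 C of LYMP1-002 lymphoblastoid cells in complete medium; AC50 by Hill equation, with data scaled between DMSO and 15 uM tetraoctylammonium bromide.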

[9] = MultiTox-Fluor Cytotoxicity Assay - LYMP1-003 - Live Cells (AID 962);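 note: cells exposed to compound for 16 hours at 37 °C; cytotoxic hits lower the live-cell protease signal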
Method in brief: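 Live-cell protease activity (GF-AFC substrate, 405/510 nm, 60 min at room temperature) after 16 h, 37 C compound exposure of human lymphoblastoid LYMP1-003 cells; concentration-response fitted to the Hill equation for AC50.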

[10] = Cell Viability - LYMP1-003 - Assay at 24 hr (AID 963)
Method in brief: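 Concentration-response qHTS: ATP loss measured by CellTiter-Glo luminescence after 24 h compound exposure at 37 C. Cells were LYMP1-003 human lymphoblastoid, 2500 per well. AC50 derived via standard Hill equation modeling.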

[11] = Cell Viability - LYMP1-003 - Assay at 40 hr (AID 964); note: series mostly up to about 92 µM; nearly all actives have a fitted effect of over 60% in size
Method in brief: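 Viability is taken as cellular ATP, read by CellTiter-Glo luminescence after 40 h of compound exposure at 37 C. Cells: human lymphoblastoid line LYMP1-003 at 2500/well; AC50 values derived by Hill-equation fitting of concentration-response data.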

[12] = Cell Viability - LYMP2-003 (AID 965);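 note: cells exposed to compounds for 24 h before reading; nearly all actives have a fitted effect of over 50% in size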
Method in brief: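 CellTiter-Glo luminescence quantified ATP loss after 24 h compound treatment of LYMP2-003 lymphoblastoid cells at 37 C. Titration series were fitted with the standard Hill equation to give AC50.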

[13] = Cell Viability - LYMP2-004 (AID 966); note: nearly all actives have a fitted effect of over 65% in size
Method in brief: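 AC50 values come from Hill modelling of concentration-dependent loss of intracellular ATP, measured by CellTiter-Glo luminescence. Human LYMP2-004 lymphoblastoid cells (2500/well) were exposed to compound for 24 h at 37 C.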

[14] = Cell Viability - LYMP2-005 (AID 967); note: series mostly up to about 92 µM
Method in brief: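 LYMP2-005 human lymphoblastoid cells (2500/well) were treated with compounds for 24 h at 37 C. Intracellular ATP was then measured by CellTiter-Glo luminescence after 30 min at room temperature. AC50 values came from Hill-equation fits of qHTS concentration-response data.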

[15] = Cell Viability - LYMP2-009 (AID 968); note: series mostly up to about 92 µM; nearly all actives have a fitted effect of over 55% in size
[16] = Cell Viability - LYMP2-011 (AID 969); note: nearly all actives have a fitted effect of over 60% in size
Method in brief: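 Cytotoxicity qHTS with ATP content as read-out: lymphoblastoid cells (2500/well) exposed to compound for 24 h at 37 C, then luciferase luminescence measured. Concentration-response data fitted with the standard Hill equation to give AC50.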

[17] = Cell Viability - LYMP2-013 (AID 970); note: series mostly up to about 92 µM; nearly all actives have a fitted effect of over 55% in size
Method in brief: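 qHTS cytotoxicity: ATP-dependent luminescence (CellTiter-Glo, 30 min room temperature) read after 24 h compound exposure at 37 C of 2500 LYMP2-013 lymphoblastoid cells per well. Concentration-response fitted with Hill equation to give AC50.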

[18] = Cell Viability - LYMP2-015 (AID 971); note: nearly all actives have a fitted effect of over 55% in size
Method in brief: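 Cytotoxicity readout: decrease in intracellular ATP (CellTiter-Glo luminescence) in 2500 LYMP2-015 lymphoblastoid cells/well after 24 h compound exposure at 37 C. Concentration-response data fitted with the standard Hill equation to give AC50.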

[19] = Cell Viability - LYMP2-017 (AID 972); note: series mostly up to about 92 µM; nearly all actives have a fitted effect of over 55% in size
Method in brief: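 CellTiter-Glo luminescence (cellular ATP, 30 min RT) measured cytotoxicity after 24 hr compound treatment at 37 C. Cells were a human lymphoblastoid line, LYMP2-017, plated at 2500/well and incubated 5 hr first; concentration-response fitted with Hill equation for AC50.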

[20] = Cell Viability - LYMP2-021 (AID 974); note: nearly all actives have a fitted effect of over 55% in size
Method in brief: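 AC50 values come from Hill-equation fits to CellTiter-Glo luminescence (ATP content), read after 24 hour compound exposure at 37 C of 2500 LYMP2-021 lymphoblastoid cells/well; tetraoctylammonium bromide as positive control.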

[21] = Cell Viability - LYMP2-023 (AID 975)
Method in brief: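 Intracellular ATP, read by CellTiter-Glo luminescence, reports viability after 24 hr compound exposure at 37 C. 2500 lymphoblastoid cells/well (LYMP2-023) seeded 5 hr beforehand; Hill fits give AC50; positive control tetraoctylammonium bromide.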

[22] = Cell Viability - LYMP2-025 (AID 976); note: series mostly up to about 92 µM
Method in brief: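 Cytotoxicity read as loss of intracellular ATP (luciferase luminescence) after 24 h compound treatment at 37 C. Uses LYMP2-025 lymphoblastoid cells in 1536-well format; Hill-equation modelling gives AC50; tetraoctylammonium bromide as positive control.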

[23] = Cell Viability - LYMP2-002 (AID 977); note: series mostly up to about 92 µM
Method in brief: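 Human lymphoblastoid cells, 2500/well, complete medium; 5 h 37 C settle; compound 24 h 37 C; CellTiter-Glo, 30 min RT; luminescence. Decrease in ATP = cytotoxicity; AC50 via Hill equation.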

Measured: Potency

COC(=O)c1ccccc1C(=O)OC
inactive: [1] | [2] | [3] | [4] | [5] | [6] | [7] | [8] | [9] | [10] | [11] | [12] | [13] | [14] | [15] | [16] | [17] | [18] | [19] | [20] | [21] | [22] | [23]

Source: PubChem BioAssay (NCATS)
